The full list was thinned out, with hits kept by preference.
KDM5B inhibitor – Primary screen for KDM5B Histone Demethylases FDH-coupled qHTS; Lysine-specific demethylase 5B (Homo sapiens), Q9UGL1; hit rate 2.6% among 220,000; KDM5B demethylase, FDH-coupled NADH fluorescence (FDH is formaldehyde dehydrogenase); Potency, µM (highest dose often 57.7 µM), usual class: inhibitors; active = well fitted inhibition curve with a large enough effect; note: 0% is about no effect; nearly all actives have a fitted effect of over 70% in size
Target sequence (Q9UGL1 whole entry, looked up): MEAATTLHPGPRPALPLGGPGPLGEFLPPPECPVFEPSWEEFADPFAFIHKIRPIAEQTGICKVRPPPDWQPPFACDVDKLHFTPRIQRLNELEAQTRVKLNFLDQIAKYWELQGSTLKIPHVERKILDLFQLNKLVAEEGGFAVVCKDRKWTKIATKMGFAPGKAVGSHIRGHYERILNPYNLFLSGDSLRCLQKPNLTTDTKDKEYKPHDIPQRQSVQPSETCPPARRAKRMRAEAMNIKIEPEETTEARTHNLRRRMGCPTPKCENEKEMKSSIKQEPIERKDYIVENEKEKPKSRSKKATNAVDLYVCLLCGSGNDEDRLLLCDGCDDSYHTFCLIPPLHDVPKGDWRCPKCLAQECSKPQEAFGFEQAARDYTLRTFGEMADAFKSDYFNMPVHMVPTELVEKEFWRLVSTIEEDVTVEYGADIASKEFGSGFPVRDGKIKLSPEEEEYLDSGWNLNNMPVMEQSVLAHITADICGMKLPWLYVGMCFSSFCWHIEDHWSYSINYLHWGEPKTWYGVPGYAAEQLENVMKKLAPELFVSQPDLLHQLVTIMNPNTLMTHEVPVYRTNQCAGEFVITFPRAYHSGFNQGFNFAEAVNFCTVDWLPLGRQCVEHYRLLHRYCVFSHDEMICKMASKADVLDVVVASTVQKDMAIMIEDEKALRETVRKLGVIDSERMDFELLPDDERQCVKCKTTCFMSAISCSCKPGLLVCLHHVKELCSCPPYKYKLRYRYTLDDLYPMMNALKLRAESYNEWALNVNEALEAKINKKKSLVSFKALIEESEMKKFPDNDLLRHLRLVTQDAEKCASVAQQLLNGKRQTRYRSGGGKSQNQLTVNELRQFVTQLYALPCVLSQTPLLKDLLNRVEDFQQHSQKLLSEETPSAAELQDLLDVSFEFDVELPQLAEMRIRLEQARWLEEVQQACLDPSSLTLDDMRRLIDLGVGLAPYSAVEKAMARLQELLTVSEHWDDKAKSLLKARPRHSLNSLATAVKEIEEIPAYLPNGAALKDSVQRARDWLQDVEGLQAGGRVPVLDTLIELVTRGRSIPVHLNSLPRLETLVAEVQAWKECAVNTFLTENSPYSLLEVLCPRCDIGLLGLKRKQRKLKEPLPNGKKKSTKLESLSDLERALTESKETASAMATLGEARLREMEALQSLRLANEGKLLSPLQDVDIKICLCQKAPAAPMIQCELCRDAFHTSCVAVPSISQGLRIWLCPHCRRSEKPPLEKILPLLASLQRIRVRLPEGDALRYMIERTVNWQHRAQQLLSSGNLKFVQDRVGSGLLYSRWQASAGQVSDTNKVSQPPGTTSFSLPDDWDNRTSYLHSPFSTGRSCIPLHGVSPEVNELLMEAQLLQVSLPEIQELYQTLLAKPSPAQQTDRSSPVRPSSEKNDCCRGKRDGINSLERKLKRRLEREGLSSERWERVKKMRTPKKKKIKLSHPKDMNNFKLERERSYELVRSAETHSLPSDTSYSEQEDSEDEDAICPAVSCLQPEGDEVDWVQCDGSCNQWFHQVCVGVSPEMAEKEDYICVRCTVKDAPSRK
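qHTS format, multiple compound concentrations. Buffer 50 mM HEPES pH 7.5/0.01% Tween-20; 200 nM KDM5BΔAP final; 10 min compound preincubation; substrate-mix levels 12.5 µM peptide, 25 µM α-KG, 0.25 mM NAD⁺; 30 min RT; ΔRFU.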
The depositor's hits bear a star; i = inactive. Potency is the fitted concentration of half-maximal effect.

SMILES	KDM5B inhibitor
CCn1cc(-c2ccc(Cl)cc2)cc1C(=O)NCCN1CCOCC1	i
COCC1CN(Cc2cc(F)cc(Br)c2)CC12CCNCC2 (stereo not given)	i
CN1CCN(CCNC(=O)c2ccc(-c3ccc(N4CCCCCC4)nc3)cc2)CC1	22µM*
Cc1ccc(C2Cn3nnc(C(=O)N4CCC(C(=O)NCc5ccccc5Cl)CC4)c3CO2)cc1 (stereo not given)	i
O=C(N1CCN(c2ccccn2)CC1)C1(c2ccc(Cl)cc2)CCOCC1	79µM*
COc1ccc(NS(=O)(=O)c2ccc3oc(SC(C)C(=O)N4CCC(C)CC4)nc3c2)cc1 (stereo not given)	i
Cc1ccccc1CNC(=O)c1cc2c(s1)CCCC2	i
COc1ccc(Nc2ccc3c(n2)CN(Cc2ccccc2F)C(=O)CO3)cc1	35µM*
Cc1ncc(-c2c(-c3ccccc3)ncn2CC(c2ccco2)N2CCCC2)[nH]1 (stereo not given)	25µM*
O=C1Nc2ccccc2CC12CN([S+](=O)([O-])c1cccs1)C2	i
NCCCCCC(N)(C(=O)O)c1ccccc1 (stereo not given)	i
O=C(NC1CCN(c2cc(-c3cccs3)[nH]n2)CC1)c1ccccc1	i
CCCCn1c(-n2nc(CC)cc2CC)nc2c1c(=O)n(CC(N)=O)c(=O)n2C	i
COC(=O)[C@@H](C)NC(=O)NCc1ccc(C)cc1	i
c1ccc(CC2CCN(Cc3nnc4cc(-c5nc(-c6ccccc6)no5)ccn34)CC2)cc1	i
O=c1cc(N2CCOCC2)oc2c(NCc3ccc(F)cc3)nccc12	35µM*
CCCc1nnc(C[C@@H]2C[C@@H](C(C)C)[C@H](CO)C=C2C)o1	i
O=c1[nH]c(-c2cccc(O)c2)nc2c1Cc1c(ccc3ccccc13)O2	i
Fc1ccccc1-c1noc(-c2nc(-c3ccccc3F)no2)n1	i
Cc1cc(C)c(C(=O)NC2CCC(C)CC2)c(C)c1 (stereo not given)	i
CC(=O)NC12CC3CC(C1)CC(C(=O)NC1CCSCC1)(C3)C2	i
Cc1ccc(C)c(C(=O)NCc2nnc3cc(-c4nc(C(C)C)no4)ccn23)c1	14µM*
O=C(Nc1c(NC2CCCCC2)c2ccccc2oc1=O)c1ccccc1Cl	i
COc1cccc(-c2nc3cnccn3c2NCCC(=O)Nc2cccc(Cl)c2)c1	28µM*
CCOc1ccc(CC(=O)N2CCCN(C(=O)C3CC3)c3ccccc32)cc1	i
SMILES	KDM5B inhibitor
COc1ccc(-c2ccc3nnc(CNC(=O)c4cccn4C)n3n2)cc1	28µM*
CC(=O)N1CCC(C(=O)NCCc2ccccc2C(F)(F)F)CC1	i
Cc1ccc2nc(/C(C#N)=C/c3ccc4oc5ccccc5c4c3)[nH]c2c1	i
COc1ccccc1C(=O)N1CCCC(c2nn[nH]n2)C1 (stereo not given)	i
O=C(NC1CCN(c2cc(-c3ccccc3)[nH]n2)C1)c1ccccc1 (stereo not given)	i
COCCC(=O)N[C@@H]1CN(Cc2ccccc2)C[C@H]1CN(C)C	i
COC(=O)C1CCN(Cc2cc(=O)oc3cc(C)c(C)cc23)CC1	i
Cc1nc2cc(C(=O)N3CCC4(CC3)c3nc[nH]c3CCN4C)ccc2s1	i
NC(=O)Cc1c[nH]c2ncc(-c3ccc4c(c3)OCO4)cc12	35µM*
CC(C)Cc1cc(C(=O)N2C[C@H](C3CC3)[C@@H](N)C2)n(C)n1	i
O=C(OCC(=O)N1CCOCC1)c1ccc2ccccc2n1	i
N#Cc1ccc(C(=O)NCCc2ccccn2)cc1	i
COCCOC1CN(C2CCN(C(=O)c3cccc4[nH]ccc34)CC2)C12CCCCC2 (stereo not given)	22µM*
Cc1c(-n2nnnc2SC(C)c2ccccc2)c(=O)n(-c2ccccc2)n1C (stereo not given)	i
Cc1noc(C)c1CC(=O)N1CCC(c2nc(C3CCOCC3)no2)CC1	i
CNC(=O)[C@@H]1CN(Cc2cccc(OC(F)(F)F)c2)C[C@H]1CO	i
COc1ccc(-c2nc(N3CCOCC3)cc3c2CN(Cc2ccccc2)C3=O)cc1	i
Cc1ccc(C(=O)NCCc2cccnc2)cc1	i
Cc1nc2cc(NC(=O)c3cccc(S(=O)(=O)Nc4cccc(Cl)c4)c3)ccc2o1	i
COc1cc(OC)c(CNC(=O)c2c(C)noc2-c2ccc(OC(F)(F)F)cc2)c(OC)c1	i
CCOC(=O)Cn1c(=O)c2c3c(sc2n(Cc2ccc(F)cc2)c1=O)CCCC3	i
CC(=O)Nc1ccc(C2(C(=O)NCc3ccc(C)o3)CCC2)cc1	i
CCCNC(=O)c1coc(COc2ccc3c(c2)C(c2cccc(C)c2)N(C(=O)C2CC2)CC3)n1 (stereo not given)	i
O=C(CCc1cn2ccccc2n1)N[C@H]1[C@@H]2CCO[C@@H]2[C@@H]1C1CCCC1	28µM*
CNC(=O)CCn1ncc2cc(OCc3ccccc3-c3c(C)noc3C)ccc21	i
SMILES	KDM5B inhibitor
COc1ccc(-c2[nH]nc3ncc(-c4cccnc4OC)nc23)c(C)c1	35µM*
COc1ccc(N2CC(C(=O)NCCc3ccc(F)cc3)NC2=O)cc1 (stereo not given)	i
COCCN1C(=O)c2ccccc2C(C(=O)Nc2ccccc2O)C12CCCCC2 (stereo not given)	i
COCC(=O)N(C1CCOCC1)C1CCN(C(=O)c2ccc(F)cc2F)CC1	i
N#Cc1ccc(/C=N/Nc2ccccc2C(F)(F)F)cc1	i
O=S(=O)(NC(c1ccc(F)cc1)c1cccs1)c1cccs1 (stereo not given)	i
CN1CC[C@H]2CN(C(=O)c3cn(-c4ccccc4)nn3)C[C@@]2(C(=O)O)C1	i
CC1=C[C@@H](CN2CCN(c3ccccn3)CC2)[C@H](C(C)C)C[C@H]1Cc1nnc(-c2ccc([N+](=O)[O-])cc2)o1	i
Cc1cc(Cl)cc(Cl)c1CNCC1(O)CCCNC1 (stereo not given)	i
CS(=O)(=O)c1ccc(-c2nc(C(=O)NCc3cccnc3)n3ccncc23)cc1	10µM*
Cn1c(CN2CCOC[C@H]2c2ncc(-c3ccc(Cl)cc3)[nH]2)nc2ccccc21	i
CCCN1CCN(c2ncnc3sc(C(=O)Nc4c(C)cc(C)cc4C)c(C)c23)CC1	i
COC(=O)[C@@H]1Cc2ncn(Cc3ccc(OC)cc3)c2CN1C(=O)CC(C)(C)CC(=O)O	i
COc1ccc([C@@H](NC(=O)c2sc(C)nc2C)C2CC(O)C2)cn1 (stereo not given in full)	i
Cc1ccc(C)c(-c2nn(CC(=O)Nc3cc(F)ccc3F)c(=O)c3c2CCCC3)c1	i
Cc1ccccc1N1Cc2c(ncnc2N2CCOCC2)N(C)CC1=O	i
CCc1ccc(NC(=O)c2cc3ncccn3n2)cc1	i
Cc1noc(C)c1-c1cc2c(cc(C)n2C)c(-c2cccc([S+](C)(=O)[O-])c2)n1	25µM*
CC(CCc1ccccc1)NC(=O)C1CCCO1 (stereo not given)	i
O=C(c1ccccc1)N1CCC2(C1)C(=NC1CCCCC1)NC(=O)N2c1cccnc1 (stereo not given)	i
Cc1cc(C)c2c(=O)cc(C(=O)Nc3cccnc3)oc2c1	i
O=C(Nc1cccc2cccnc12)c1ccc(Cl)cc1Cl	i
CN1C(=O)CC[C@]2(C(=O)NCc3cccc(Cl)c3)CCCC[C@@H]12	i
O=C(COc1ccc(NC(=O)C2CC2)cn1)NCc1ccccc1F	i
O=C(Cc1ccc(Br)cc1)Nc1nc2c(s1)CCCC2	i
Cc1ccc(Cn2c(C3CCN(C(=O)c4cccc(F)c4)CC3)n[nH]c2=O)cc1	i
COc1ccc(S(=O)(=O)Nc2ccc(Nc3cc(N4CCCC4)nc(C)n3)cc2)cc1C	i

Screening data: PubChem BioAssay, National Center for Advancing Translational Sciences (NCATS)
